Measurements: ChEMBL document CHEMBL1961873, “Compounds: GSK PKIS; Assays: Nanosyn kinase panel” (2012)

Assays:
[1] = biological target: T1, Inhibitor of nuclear factor kappa-B kinase subunit epsilon (Homo sapiens) (UniProt Q14164); settings: at 1 µM;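 note: reported values are averaged percent inhibition figures against human IKKε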
T1 sequence (whole entry): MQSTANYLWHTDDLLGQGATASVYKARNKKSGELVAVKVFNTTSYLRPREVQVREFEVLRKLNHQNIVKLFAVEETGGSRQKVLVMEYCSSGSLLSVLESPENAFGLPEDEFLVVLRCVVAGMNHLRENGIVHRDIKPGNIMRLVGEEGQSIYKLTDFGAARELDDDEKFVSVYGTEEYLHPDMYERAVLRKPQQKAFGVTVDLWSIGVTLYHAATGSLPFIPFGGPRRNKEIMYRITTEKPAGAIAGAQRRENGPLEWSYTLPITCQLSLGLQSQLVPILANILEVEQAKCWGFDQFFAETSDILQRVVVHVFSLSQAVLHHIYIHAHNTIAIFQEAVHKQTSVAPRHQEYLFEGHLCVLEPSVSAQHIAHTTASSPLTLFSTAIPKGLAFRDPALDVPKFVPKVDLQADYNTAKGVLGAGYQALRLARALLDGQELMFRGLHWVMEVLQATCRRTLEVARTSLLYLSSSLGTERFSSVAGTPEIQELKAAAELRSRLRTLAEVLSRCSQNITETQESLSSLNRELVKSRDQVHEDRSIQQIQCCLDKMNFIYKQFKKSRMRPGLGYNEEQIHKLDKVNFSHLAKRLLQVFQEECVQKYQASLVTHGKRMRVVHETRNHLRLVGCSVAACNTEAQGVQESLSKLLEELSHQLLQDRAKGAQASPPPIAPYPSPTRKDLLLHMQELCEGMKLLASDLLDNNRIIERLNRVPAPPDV

[2] = biological target: T2, Serine/threonine-protein kinase Nek1 (Homo sapiens) (UniProt Q96PY6); settings: at 0.1 µM
T2 sequence (whole entry): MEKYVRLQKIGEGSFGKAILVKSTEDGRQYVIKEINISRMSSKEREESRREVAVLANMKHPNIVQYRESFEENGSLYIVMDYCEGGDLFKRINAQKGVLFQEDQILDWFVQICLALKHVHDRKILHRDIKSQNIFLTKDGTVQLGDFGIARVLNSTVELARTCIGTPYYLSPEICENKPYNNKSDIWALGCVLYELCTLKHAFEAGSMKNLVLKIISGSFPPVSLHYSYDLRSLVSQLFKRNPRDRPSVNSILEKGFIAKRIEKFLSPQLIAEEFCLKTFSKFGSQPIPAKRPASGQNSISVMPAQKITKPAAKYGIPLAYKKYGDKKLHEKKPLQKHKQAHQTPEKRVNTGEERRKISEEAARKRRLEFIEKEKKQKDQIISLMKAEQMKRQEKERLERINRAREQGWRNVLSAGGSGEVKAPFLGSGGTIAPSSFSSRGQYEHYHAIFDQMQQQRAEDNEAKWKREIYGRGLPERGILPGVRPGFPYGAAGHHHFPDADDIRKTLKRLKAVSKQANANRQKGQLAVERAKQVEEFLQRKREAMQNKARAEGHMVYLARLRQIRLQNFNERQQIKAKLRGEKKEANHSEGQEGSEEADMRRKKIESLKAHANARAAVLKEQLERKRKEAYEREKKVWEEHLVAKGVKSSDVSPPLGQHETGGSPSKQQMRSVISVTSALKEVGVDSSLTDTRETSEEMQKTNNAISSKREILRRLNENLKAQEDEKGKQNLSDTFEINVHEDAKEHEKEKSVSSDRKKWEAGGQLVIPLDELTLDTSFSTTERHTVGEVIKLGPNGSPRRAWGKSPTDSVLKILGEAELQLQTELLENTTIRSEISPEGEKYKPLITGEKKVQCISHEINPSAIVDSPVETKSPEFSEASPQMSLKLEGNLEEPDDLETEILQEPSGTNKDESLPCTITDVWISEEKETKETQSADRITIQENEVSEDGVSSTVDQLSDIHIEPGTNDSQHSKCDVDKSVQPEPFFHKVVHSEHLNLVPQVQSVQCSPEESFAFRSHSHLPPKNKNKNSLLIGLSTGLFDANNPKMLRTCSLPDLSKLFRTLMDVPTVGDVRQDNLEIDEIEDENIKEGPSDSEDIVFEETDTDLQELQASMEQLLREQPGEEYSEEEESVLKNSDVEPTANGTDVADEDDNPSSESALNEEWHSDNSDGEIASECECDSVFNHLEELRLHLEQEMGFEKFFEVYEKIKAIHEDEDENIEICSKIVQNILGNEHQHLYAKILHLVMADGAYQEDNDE

[3] = biological target: T2, Serine/threonine-protein kinase Nek1 (Homo sapiens); settings: at 1 µM
[4] = biological target: T3, Serine/threonine-protein kinase Nek2 (Homo sapiens) (UniProt P51955); settings: at 0.1 µM
T3 sequence (whole entry): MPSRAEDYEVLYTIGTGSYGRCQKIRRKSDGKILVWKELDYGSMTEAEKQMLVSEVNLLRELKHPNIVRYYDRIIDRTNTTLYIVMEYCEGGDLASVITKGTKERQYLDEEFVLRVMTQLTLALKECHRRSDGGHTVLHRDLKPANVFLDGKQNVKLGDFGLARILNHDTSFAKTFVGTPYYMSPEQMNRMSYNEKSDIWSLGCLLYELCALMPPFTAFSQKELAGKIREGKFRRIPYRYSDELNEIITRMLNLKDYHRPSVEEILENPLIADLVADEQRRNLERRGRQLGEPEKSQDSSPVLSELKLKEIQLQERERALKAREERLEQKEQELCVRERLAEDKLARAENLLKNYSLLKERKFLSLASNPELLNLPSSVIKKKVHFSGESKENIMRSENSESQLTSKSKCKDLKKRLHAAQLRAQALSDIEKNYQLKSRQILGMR

[5] = biological target: T3, Serine/threonine-protein kinase Nek2 (Homo sapiens); settings: at 1 µM
[6] = biological target: Serine/threonine-protein kinase Nek6 (Homo sapiens) (UniProt Q9HC98); settings: at 0.1 µM
[7] = biological target: Serine/threonine-protein kinase Nek6 (Homo sapiens) (UniProt Q9HC98); settings: at 1 µM
[8] = biological target: Serine/threonine-protein kinase Nek7 (Homo sapiens) (UniProt Q8TDX7); settings: at 0.1 µM
[9] = biological target: Serine/threonine-protein kinase Nek7 (Homo sapiens) (UniProt Q8TDX7); settings: at 1 µM
[10] = biological target: T4, Serine/threonine-protein kinase Nek9 (Homo sapiens) (UniProt Q8TD19); settings: at 0.1 µM
T4 sequence (whole entry): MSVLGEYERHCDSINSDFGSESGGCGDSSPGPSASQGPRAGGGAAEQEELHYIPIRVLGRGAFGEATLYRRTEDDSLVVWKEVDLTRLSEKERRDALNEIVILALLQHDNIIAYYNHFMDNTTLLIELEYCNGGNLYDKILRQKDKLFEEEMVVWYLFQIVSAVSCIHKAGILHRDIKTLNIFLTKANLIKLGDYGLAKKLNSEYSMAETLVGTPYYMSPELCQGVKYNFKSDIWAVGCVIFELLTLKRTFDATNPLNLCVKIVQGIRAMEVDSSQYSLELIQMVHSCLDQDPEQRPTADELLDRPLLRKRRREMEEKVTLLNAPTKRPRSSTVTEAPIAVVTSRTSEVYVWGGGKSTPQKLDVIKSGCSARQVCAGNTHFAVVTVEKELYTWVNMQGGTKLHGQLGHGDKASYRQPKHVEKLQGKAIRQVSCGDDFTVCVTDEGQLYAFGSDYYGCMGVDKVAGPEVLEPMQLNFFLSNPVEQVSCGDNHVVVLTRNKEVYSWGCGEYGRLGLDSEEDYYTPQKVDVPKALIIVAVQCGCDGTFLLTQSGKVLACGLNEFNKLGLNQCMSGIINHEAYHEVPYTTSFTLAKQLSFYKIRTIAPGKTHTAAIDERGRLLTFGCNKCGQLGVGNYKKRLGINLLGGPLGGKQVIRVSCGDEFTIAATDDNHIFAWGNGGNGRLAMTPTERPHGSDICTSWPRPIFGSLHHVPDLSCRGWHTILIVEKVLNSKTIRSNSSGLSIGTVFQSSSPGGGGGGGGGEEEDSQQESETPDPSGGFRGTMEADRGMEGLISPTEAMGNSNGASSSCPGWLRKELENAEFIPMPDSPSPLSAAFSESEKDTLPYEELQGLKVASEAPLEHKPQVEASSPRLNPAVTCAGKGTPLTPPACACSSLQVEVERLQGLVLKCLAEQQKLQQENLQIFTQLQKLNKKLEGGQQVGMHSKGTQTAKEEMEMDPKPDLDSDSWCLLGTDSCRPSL

[11] = biological target: T4, Serine/threonine-protein kinase Nek9 (Homo sapiens); settings: at 1 µM
[12] = biological target: Serine/threonine-protein kinase PLK1 (Homo sapiens) (UniProt P53350); settings: at 0.1 µM
[13] = biological target: Serine/threonine-protein kinase PLK1 (Homo sapiens) (UniProt P53350); settings: at 1 µM
[14] = biological target: T5, Dual specificity protein kinase TTK (Homo sapiens) (UniProt P33981); settings: at 0.1 µM
T5 sequence (whole entry): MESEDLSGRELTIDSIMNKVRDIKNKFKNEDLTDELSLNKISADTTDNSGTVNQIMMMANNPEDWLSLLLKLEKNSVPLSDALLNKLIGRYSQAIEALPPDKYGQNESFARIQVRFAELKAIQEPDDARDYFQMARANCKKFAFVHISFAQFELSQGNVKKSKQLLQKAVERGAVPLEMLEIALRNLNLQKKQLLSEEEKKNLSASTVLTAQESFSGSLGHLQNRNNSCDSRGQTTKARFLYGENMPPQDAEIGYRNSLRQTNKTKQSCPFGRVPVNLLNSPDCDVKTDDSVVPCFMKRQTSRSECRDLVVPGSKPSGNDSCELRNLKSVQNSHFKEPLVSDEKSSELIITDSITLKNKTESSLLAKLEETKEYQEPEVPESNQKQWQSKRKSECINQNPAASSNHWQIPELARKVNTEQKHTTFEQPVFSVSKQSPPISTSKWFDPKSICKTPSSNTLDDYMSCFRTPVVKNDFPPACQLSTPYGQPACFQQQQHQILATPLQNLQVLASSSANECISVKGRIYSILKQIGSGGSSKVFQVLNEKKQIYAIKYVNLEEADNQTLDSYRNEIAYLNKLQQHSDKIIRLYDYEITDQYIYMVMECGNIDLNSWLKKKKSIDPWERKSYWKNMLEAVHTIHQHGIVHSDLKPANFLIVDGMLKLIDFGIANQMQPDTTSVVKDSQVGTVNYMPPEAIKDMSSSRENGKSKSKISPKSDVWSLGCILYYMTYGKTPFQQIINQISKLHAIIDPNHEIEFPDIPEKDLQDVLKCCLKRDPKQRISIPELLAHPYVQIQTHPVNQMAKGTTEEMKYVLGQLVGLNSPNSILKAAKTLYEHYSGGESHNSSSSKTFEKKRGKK

[15] = test system: T6, Receptor-type tyrosine-protein kinase FLT3 (Homo sapiens), P36888 [D835Y]; settings: at 1 µM
T6 sequence (whole entry): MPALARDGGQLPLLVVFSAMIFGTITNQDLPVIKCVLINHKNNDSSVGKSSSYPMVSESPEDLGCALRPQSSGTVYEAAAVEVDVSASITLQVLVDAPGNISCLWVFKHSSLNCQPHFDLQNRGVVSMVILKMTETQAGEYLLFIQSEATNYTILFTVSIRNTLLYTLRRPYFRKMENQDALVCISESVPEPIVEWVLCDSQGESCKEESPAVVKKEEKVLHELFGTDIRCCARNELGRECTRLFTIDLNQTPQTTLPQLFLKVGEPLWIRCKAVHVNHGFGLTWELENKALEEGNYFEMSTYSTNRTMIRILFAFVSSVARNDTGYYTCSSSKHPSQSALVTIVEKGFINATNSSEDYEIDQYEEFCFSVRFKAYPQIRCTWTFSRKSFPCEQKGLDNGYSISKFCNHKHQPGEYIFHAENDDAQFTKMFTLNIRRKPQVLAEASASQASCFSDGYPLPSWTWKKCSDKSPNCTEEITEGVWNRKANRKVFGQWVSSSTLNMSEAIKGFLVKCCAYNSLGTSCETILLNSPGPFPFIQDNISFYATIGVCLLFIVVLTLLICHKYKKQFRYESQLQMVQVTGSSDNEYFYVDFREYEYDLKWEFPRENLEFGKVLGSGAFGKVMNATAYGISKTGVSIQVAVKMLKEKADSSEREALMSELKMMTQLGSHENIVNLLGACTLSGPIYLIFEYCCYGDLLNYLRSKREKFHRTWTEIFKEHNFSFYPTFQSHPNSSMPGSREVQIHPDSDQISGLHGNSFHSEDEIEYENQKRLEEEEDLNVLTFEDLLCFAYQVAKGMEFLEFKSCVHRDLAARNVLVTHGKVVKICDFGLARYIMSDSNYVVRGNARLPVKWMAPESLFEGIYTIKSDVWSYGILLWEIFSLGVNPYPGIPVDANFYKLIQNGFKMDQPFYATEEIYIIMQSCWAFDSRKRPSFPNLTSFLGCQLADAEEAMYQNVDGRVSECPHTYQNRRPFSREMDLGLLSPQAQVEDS

[16] = biological target: Vascular endothelial growth factor receptor 3 (Homo sapiens) (UniProt P35916); settings: at 0.1 µM
[17] = biological target: Vascular endothelial growth factor receptor 3 (Homo sapiens) (UniProt P35916); settings: at 1 µM
[18] = biological target: Macrophage colony-stimulating factor 1 receptor (Homo sapiens) (UniProt P07333); settings: at 0.1 µM
[19] = biological target: Macrophage colony-stimulating factor 1 receptor (Homo sapiens) (UniProt P07333); settings: at 1 µM
[20] = biological target: Tyrosine-protein kinase Fyn (Homo sapiens) (UniProt P06241); settings: at 0.1 µM
Tyrosine-protein kinase Fyn (Homo sapiens), sequence (P06241 2-537 limits assumed): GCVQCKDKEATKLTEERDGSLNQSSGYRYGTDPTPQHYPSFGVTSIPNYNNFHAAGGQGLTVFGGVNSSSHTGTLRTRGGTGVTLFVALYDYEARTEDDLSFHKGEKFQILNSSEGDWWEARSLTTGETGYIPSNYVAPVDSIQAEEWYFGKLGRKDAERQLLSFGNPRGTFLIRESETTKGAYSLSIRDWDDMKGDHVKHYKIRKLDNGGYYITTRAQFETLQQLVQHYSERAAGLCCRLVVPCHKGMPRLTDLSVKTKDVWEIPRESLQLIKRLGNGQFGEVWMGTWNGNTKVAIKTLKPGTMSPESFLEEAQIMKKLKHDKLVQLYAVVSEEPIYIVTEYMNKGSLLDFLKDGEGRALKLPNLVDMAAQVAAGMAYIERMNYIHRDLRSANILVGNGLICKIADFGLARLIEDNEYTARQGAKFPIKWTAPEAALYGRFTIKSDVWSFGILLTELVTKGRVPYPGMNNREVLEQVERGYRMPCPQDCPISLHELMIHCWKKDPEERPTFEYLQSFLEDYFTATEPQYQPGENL

Macrophage colony-stimulating factor 1 receptor (Homo sapiens), sequence (P07333 whole entry): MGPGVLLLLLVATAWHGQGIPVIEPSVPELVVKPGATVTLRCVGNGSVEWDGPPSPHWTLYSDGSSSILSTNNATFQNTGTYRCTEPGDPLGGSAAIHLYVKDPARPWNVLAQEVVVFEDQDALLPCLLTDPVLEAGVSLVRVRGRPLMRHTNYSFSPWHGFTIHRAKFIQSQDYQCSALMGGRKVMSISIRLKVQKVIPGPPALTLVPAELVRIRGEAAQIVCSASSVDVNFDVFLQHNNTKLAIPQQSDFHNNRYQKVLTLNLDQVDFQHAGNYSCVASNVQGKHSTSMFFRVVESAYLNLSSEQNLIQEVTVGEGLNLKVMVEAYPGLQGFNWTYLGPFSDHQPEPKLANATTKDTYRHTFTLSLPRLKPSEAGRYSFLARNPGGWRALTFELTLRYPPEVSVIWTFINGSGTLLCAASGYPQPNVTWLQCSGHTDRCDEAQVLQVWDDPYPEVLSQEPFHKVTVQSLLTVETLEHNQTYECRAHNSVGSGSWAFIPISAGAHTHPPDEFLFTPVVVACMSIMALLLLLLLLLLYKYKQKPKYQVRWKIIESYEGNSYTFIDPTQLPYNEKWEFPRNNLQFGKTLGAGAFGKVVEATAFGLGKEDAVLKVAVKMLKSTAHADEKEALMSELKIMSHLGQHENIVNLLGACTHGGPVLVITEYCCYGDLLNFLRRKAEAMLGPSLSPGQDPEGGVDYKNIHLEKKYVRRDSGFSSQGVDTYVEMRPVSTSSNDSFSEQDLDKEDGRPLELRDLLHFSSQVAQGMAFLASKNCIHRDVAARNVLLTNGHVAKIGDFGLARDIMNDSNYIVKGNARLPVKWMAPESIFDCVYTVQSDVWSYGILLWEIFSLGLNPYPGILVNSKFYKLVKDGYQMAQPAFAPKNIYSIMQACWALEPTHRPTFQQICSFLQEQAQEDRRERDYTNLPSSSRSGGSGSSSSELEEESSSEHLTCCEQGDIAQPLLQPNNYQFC
Vascular endothelial growth factor receptor 3 (Homo sapiens), sequence (P35916 whole entry): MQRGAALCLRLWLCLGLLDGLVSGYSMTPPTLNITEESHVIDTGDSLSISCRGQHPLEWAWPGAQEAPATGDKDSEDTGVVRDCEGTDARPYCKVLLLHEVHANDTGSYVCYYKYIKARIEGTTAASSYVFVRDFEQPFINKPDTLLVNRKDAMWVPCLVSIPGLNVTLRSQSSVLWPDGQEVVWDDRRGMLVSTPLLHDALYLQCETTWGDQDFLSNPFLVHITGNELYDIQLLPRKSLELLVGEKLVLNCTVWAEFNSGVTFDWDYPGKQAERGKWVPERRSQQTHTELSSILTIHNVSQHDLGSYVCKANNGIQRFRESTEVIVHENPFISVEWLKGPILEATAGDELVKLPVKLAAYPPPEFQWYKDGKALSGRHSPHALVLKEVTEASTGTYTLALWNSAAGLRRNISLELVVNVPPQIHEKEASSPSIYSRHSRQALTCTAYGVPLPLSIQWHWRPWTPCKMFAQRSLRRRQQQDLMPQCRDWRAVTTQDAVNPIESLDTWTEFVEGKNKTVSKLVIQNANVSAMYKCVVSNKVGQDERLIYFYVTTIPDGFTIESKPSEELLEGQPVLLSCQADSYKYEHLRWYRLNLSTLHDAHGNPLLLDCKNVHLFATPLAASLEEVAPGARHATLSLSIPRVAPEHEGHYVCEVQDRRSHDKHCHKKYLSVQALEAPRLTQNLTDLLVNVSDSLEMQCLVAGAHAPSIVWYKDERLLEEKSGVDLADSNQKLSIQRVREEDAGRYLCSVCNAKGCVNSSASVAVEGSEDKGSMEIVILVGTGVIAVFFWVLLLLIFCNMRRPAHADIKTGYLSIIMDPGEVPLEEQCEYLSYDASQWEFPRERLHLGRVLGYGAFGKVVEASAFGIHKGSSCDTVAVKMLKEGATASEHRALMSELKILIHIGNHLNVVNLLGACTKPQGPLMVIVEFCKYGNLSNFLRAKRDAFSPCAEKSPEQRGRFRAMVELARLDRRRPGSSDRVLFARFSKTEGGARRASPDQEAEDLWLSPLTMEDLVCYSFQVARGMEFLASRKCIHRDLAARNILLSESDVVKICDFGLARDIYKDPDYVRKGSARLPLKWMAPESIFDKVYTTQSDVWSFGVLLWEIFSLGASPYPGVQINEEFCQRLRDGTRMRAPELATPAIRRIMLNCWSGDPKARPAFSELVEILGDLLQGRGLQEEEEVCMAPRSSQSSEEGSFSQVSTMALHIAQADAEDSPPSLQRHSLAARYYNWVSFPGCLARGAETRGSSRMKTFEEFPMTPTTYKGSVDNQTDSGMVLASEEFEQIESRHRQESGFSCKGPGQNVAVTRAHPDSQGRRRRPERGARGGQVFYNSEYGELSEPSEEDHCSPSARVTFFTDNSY
Serine/threonine-protein kinase PLK1 (Homo sapiens), sequence (P53350 whole entry): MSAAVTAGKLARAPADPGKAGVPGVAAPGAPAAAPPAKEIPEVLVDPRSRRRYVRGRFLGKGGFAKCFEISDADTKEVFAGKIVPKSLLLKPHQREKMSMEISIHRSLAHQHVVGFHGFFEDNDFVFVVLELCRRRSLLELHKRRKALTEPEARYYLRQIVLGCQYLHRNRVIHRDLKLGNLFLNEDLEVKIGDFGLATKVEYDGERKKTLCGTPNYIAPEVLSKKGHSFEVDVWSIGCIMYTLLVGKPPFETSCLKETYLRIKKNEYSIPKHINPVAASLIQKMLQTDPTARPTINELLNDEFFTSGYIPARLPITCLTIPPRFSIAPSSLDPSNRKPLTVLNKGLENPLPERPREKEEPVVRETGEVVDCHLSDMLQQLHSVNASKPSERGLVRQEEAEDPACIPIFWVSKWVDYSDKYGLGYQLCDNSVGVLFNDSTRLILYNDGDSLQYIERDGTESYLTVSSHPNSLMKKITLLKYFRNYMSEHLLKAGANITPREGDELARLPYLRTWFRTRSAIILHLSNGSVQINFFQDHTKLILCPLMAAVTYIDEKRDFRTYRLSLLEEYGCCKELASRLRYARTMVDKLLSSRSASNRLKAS
Serine/threonine-protein kinase Nek6 (Homo sapiens), sequence (Q9HC98 whole entry): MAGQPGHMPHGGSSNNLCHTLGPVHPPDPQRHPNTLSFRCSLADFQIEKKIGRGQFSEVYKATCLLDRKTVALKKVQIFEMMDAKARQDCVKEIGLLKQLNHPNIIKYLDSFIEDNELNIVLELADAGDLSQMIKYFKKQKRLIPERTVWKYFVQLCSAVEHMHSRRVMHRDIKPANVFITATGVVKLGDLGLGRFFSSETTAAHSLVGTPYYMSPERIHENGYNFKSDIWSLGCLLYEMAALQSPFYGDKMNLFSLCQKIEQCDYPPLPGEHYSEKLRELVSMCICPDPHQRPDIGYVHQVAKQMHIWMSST
Serine/threonine-protein kinase Nek7 (Homo sapiens), sequence (Q8TDX7 whole entry, looked up): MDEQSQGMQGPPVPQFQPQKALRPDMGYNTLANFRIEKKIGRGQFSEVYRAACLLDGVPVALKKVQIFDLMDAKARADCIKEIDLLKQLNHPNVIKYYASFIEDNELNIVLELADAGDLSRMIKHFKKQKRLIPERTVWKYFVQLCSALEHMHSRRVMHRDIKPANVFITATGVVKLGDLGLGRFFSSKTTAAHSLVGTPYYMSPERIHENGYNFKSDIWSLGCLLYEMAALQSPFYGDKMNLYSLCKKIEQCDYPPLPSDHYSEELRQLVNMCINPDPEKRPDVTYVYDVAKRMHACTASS

| Compound | inhibition [1] [%] | inhibition [2] [%] | inhibition [3] [%] | inhibition [4] [%] | inhibition [5] [%] | inhibition [6] [%] | inhibition [7] [%] | inhibition [8] [%] | inhibition [9] [%] | inhibition [10] [%] | inhibition [11] [%] | inhibition [12] [%] | inhibition [13] [%] | inhibition [14] [%] | inhibition [15] [%] | inhibition [16] [%] | inhibition [17] [%] | inhibition [18] [%] | inhibition [19] [%] | inhibition [20] [%] |
| --- | --- | --- | --- | --- | --- | --- | --- | --- | --- | --- | --- | --- | --- | --- | --- | --- | --- | --- | --- | --- |
| NS(=O)(=O)c1ccc(NC=C2C(=O)Nc3ccc4ncsc4c32)cc1 | 65.4 | 3.02 | 6.96 | 5.94 | 8.12 | 1.57 | 7.78 | 7.6 | 13.9 | 9.07 | 32 | 4.42 | 6.99 | 52.1 | 87.5 | 63.9 | 102 | 47.5 | 85.5 | 5.49 |
| COC(=O)Nc1nc2cc(Oc3ccc(NC(=O)Nc4cccc(Br)c4)cc3)ccc2[nH]1 | 5.38 | 2.6 | 2.19 | 3.46 | 2.81 | 3.89 | 3.38 | 3.11 | 2.69 | 7.82 | 15.4 | 6.02 | 2.36 | 5.37 | 5.43 | 3.16 | 11.9 | 19.9 | 43.2 | 3.15 |
